Giardia FBPA inh: inhibitors of Giardia lamblia fructose-1,6-bisphosphate aldolase; 0.71% of 290,000 active; Potency, µM (series often up to 59.6 µM), most hits filed as inhibitors; AID 2451; A8B2U2; purified Giardia FBPA; also: nearly all actives have a fitted effect of over 55% in size
Target sequence (A8B2U2 whole entry, looked up): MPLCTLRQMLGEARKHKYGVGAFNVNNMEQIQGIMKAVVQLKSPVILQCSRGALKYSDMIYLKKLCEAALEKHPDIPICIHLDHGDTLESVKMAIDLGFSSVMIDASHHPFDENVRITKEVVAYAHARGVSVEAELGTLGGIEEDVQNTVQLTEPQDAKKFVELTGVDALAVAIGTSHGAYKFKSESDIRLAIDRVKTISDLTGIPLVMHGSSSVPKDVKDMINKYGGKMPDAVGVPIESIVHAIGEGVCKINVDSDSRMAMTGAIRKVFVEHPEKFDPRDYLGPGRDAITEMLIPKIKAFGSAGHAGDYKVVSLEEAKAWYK
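40 nM FBPA preincubated 10 min at RT with compound (up to 57.5 uM final), then substrate plus GAPDH/TPI/NAD/arsenate coupling and diaphorase/resazurin added. Fluorescence read after 20 min at RT, 525/598 nm.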
HCV inhibitor: blocks hepatitis C virus | Huh7.5.1 HCVcc-Cre infection, luciferase reporter, 44 h | Potency, µM (titrated, usually from 41.8 µM), actives largely listed as inhibitors | 3.4% of 340,000 active | AID 651820
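1,000 cells/well; 4 h culture; + compound; + HCVcc-Cre (~0.5 moi); 44 h; luciferase substrate, RT 15 min; read 15 sec.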
HCMV antiviral: human cytomegalovirus inhibition | HFF cells, HCMV-luciferase reporter, 72 h; stronger effect = lower value | activity change, negative = inhibition, % at 57.5 µM | 4.5% of 410,000 active; in the data active = activity change below about -60%; inconclusive = no clear call, values can overlap the other calls; inactive = above about -39%
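Human foreskin fibroblasts infected with luciferase-reporter HCMV at MOI 1 PFU/cell, compounds at two doses. Luciferase measured 72 h post infection; normalized to buffer-only basal and Salinomycin (10uM) controls.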
FMDV inh: antivirals against foot and mouth disease virus. Potency, µM (series often up to 57.9 µM), most hits filed as inhibitors. FMDV antiviral cell-based qHTS. AID 1159524. 1.2% of 410,000 active; calls by dose curve; tested in HEK293T cells; also: read-out not given here; nearly all actives have a fitted effect of over 45% in size
LASV entry inh: Lassa virus entry inhibition | AID 540256 | Lassa virus pseudotype entry inhibition, cell reporter | 1.2% of 300,000 active | Potency, µM (series often up to 37.9 µM), actives largely listed as inhibitors; calls by dose curve; tested in HEK293 cells; also: nearly all actives have a fitted effect of over 50% in size
MARV entry inh: blocks Marburg virus binding to or entry into cells; Marburg virus pseudotyped entry inhibition, cell reporter; Potency, µM (top dose mostly 37.8 µM), most hits filed as inhibitors; 1.8% of 300,000 active; AID 540276; calls by dose curve; tested in HEK293 cells
A number is an active result; ! = not active in a repeat. Hits are enriched below; roughly 8.3% of the tested compounds scored in any of these assays. Unless noted, calls follow the shape of the dose curve; as a rule, active = well fitted curve in the direction sought with a large enough effect; inconclusive = small, poorly fitted or top-dose-only effect, or another doubt; inactive = no such curve, though single readings can be large; an effect the other way counts as inactive or inconclusive.

`O=C(N/N=C/c1ccc(Cl)c([N+](=O)[O-])c1)c1cc(-c2ccc3c4c(cccc24)CC3)n[nH]1` gave Giardia FBPA inh inactive, HCV inhibitor inactive, HCMV antiviral -73.7, FMDV inh inactive, LASV entry inh 6.31µM and MARV entry inh inconclusive.
Screening CCOC(=O)C1C(C(=O)OC)=C(c2ccc(OC)cc2)c2ccccc2N1S(=O)(=O)C(F)(F)F (stereo unspecified) returned Giardia FBPA inh inactive, HCV inhibitor 11µM, HCMV antiviral inactive and FMDV inh inconclusive.
Screening NC(=S)NN=Cc1nccc2c(C(F)(F)F)cccc12 returned HCMV antiviral -73.8 and FMDV inh inactive.
Screening Cc1noc(C)c1-c1ccc2ncnc(NCc3cccnc3)c2c1 returned Giardia FBPA inh inactive and FMDV inh inactive.
COc1cc2c(cc1NC(=O)CSc1ccc(C)cc1)oc1ccccc12 was read as Giardia FBPA inh inactive, HCV inhibitor 10µM, HCMV antiviral inactive, FMDV inh inactive, LASV entry inh inactive and MARV entry inh inconclusive.
For CCCCc1c(CCC)c(=N)c2ccccc2n1C the results were Giardia FBPA inh inactive, HCV inhibitor inconclusive, HCMV antiviral -98, FMDV inh inconclusive, LASV entry inh inconclusive and MARV entry inh inconclusive.
Screening Cc1c(C(=O)OCc2nc3scc(-c4ccccc4)c3c(=O)[nH]2)cccc1[N+](=O)[O-] returned Giardia FBPA inh inactive, HCV inhibitor inconclusive, HCMV antiviral inconclusive, FMDV inh 14.1µM, LASV entry inh inactive and MARV entry inh inconclusive.
`Clc1ccc2c(NCCNC3CCCCC3)ccnc2c1` gave HCV inhibitor 7.9µM, HCMV antiviral -84, FMDV inh inactive, LASV entry inh inconclusive and MARV entry inh 1.6µM.
`CCOc1ccccc1C(=O)Nc1ccc(S(=O)(=O)Nc2ncccn2)cc1` gave HCMV antiviral inactive, FMDV inh inactive, LASV entry inh inactive and MARV entry inh inactive.
Clc1ccc(-c2csc(N/N=C/c3cccnc3)n2)c(Cl)c1 was read as Giardia FBPA inh inactive, HCV inhibitor inconclusive, HCMV antiviral -63.4, FMDV inh inactive, LASV entry inh 7.31µM and MARV entry inh inconclusive.
Screening COc1ccc(/C=C/c2cccc[n+]2C)c(O)c1 returned Giardia FBPA inh inactive, HCV inhibitor 8.9µM, HCMV antiviral inactive and FMDV inh inactive.
For Cc1ccc(-c2noc(CCC(=O)NCCCN3CCN(c4ccc(F)cc4)CC3)n2)cc1 the results were Giardia FBPA inh inactive, HCV inhibitor inconclusive, HCMV antiviral inactive, FMDV inh inconclusive, LASV entry inh inactive and MARV entry inh inactive.
COc1ccccc1N(CC(=O)NCCSCc1ccccc1)S(=O)(=O)c1ccc(C)cc1 was read as Giardia FBPA inh inactive, HCV inhibitor 25µM, HCMV antiviral -63!, FMDV inh 35µM, LASV entry inh inconclusive and MARV entry inh inconclusive.
Cc1cc(F)ccc1S(=O)(=O)Nc1ccccc1C(=O)Nc1ncn[nH]1 was read as Giardia FBPA inh inactive, HCV inhibitor inactive, HCMV antiviral inactive, FMDV inh inactive, LASV entry inh inactive and MARV entry inh inactive.
`COc1ccc(OC)c2sc(N3CCN(C(=O)c4ccc([N+](=O)[O-])s4)CC3)nc12` gave HCV inhibitor inconclusive, HCMV antiviral inactive, FMDV inh inactive, LASV entry inh inactive and MARV entry inh inactive.
`CC(NC(=O)c1ccc2c(c1)N(Cc1cccc(F)c1)C(=O)c1ccccc1S2)c1ccccc1` (stereo unspecified) gave HCMV antiviral inactive, FMDV inh inactive and LASV entry inh inactive.
CNc1cccnc1C=NNC(N)=S was read as HCV inhibitor 3.55µM, HCMV antiviral -98.7, FMDV inh inactive, LASV entry inh 0.631µM and MARV entry inh 1.26µM.
For Cc1ccc(C2c3c(C)nn(-c4ccc([N+](=O)[O-])cc4)c3N=C3C(=O)Nc4ccccc4N32)cc1 (stereo unspecified) the results were Giardia FBPA inh inactive.
For CC(C)NC(=O)N1CC[C@@]2(CCCN(C(=O)c3cnccn3)C2)C1 the results were Giardia FBPA inh inactive and FMDV inh inactive.
CC(=O)N1CCCC1c1nc2ccccc2n1Cc1cccc(Cl)c1 (stereo unspecified) was read as HCMV antiviral inactive, FMDV inh inactive, LASV entry inh inactive and MARV entry inh inactive.
O=C(Nc1ccccc1)Nc1ccc2c(c1)CCC2 was read as Giardia FBPA inh inactive, HCV inhibitor inactive, HCMV antiviral inactive and FMDV inh inactive.
Screening Cc1ccc(C(C(=O)NC(C)(C)C)N(CCCN2CCOCC2)C(=O)c2ccc(-c3ccccc3)[nH]2)o1 (stereo unspecified) returned Giardia FBPA inh inactive, HCV inhibitor inactive, HCMV antiviral -74, FMDV inh inactive, LASV entry inh inactive and MARV entry inh inactive.
`O=C(NCCNC(=O)c1ccccc1F)c1ccccn1` gave Giardia FBPA inh inactive, HCV inhibitor inactive, HCMV antiviral inactive, FMDV inh inactive, LASV entry inh inactive and MARV entry inh inactive.
`Cc1cc(C(C)(C)C)ccc1OCCOCCN1CCCC1` gave Giardia FBPA inh inactive, HCV inhibitor inconclusive, HCMV antiviral inactive, FMDV inh inactive, LASV entry inh inconclusive and MARV entry inh 8.2µM.
COc1ccccc1CC(=O)N1CCN(c2cccc(C(F)(F)F)c2)CC1 was read as Giardia FBPA inh inactive, HCV inhibitor inconclusive, HCMV antiviral -69.5, LASV entry inh inconclusive and MARV entry inh inconclusive.
For CC1(C)Nc2ccccc2C(=O)N1c1ccc(Br)cc1 the results were HCV inhibitor inactive, HCMV antiviral inactive, FMDV inh inactive, LASV entry inh inconclusive and MARV entry inh inactive.
`CCN(C[C@H]1N[C@@](Cc2ccccc2)(C(=O)OC)[C@H]2C(=O)N(C)C(=O)[C@@H]12)S(=O)(=O)c1ccc(-c2ccccc2)cc1` gave HCV inhibitor 17.8µM, HCMV antiviral inactive and FMDV inh inactive.
`CS(=O)(=O)N(CC(=O)N/N=C/c1cc([N+](=O)[O-])ccc1Cl)c1ccccc1` gave Giardia FBPA inh inconclusive, HCV inhibitor inactive, HCMV antiviral inactive, FMDV inh inactive, LASV entry inh inconclusive and MARV entry inh inconclusive.
COCc1[nH]nc2c1C(c1ccc(OC)c(OC)c1)C(C#N)=C(N)O2 (stereo unspecified) was read as Giardia FBPA inh inactive, HCV inhibitor inactive, HCMV antiviral inactive, FMDV inh inactive, LASV entry inh inactive and MARV entry inh inactive.
For Cc1cc(Cl)ccc1OCC(=O)NC1CCCC1 the results were Giardia FBPA inh inactive, HCV inhibitor inconclusive, HCMV antiviral -74.4, LASV entry inh inactive and MARV entry inh inconclusive.
For Cc1cccc(-n2c(=O)c3c(c4cc(C)ccc4n3C)n(CC(=O)NCC3CCCO3)c2=O)c1 (stereo unspecified) the results were HCMV antiviral -106, FMDV inh inactive and LASV entry inh inactive.
For COc1ccc(-c2nnc(SCC(=O)Nc3ccc(C)c(Cl)c3)nc2-c2ccc(OC)c(OC)c2)cc1OC the results were HCMV antiviral inactive, FMDV inh inactive and LASV entry inh inactive.

From PubChem
